Results filed as inconclusive are left out. Activity calls are given as the source filed them. Calls come from the whole dose curve.

Experiment [1] in a line: Primary qHTS for Huh7 cytotoxicity: counterscreen for inhibitors of MERS-S pseudotyped particle cell entry (AID 1479147). Conditions: outcome: dose series up to 57.1 µM unless noted. (Quantitative high-throughput screening tests each substance at several concentrations.)
The nature of experiment [2]: Primary qHTS for inhibitors of MERS-S pseudo-typed particle cell entry (AID 1479149). For activity change, negative = inhibition: % is set by controls: 0 for no effect and ±100 for the full control effect. Note: nearly all actives have a fitted effect of over 60% in size. To be noted: outcome: dose series up to 57.1 µM unless noted.
Experiment [3] can be described thus: Primary qHTS for Vero E6 cytotoxicity: counterscreen for inhibitors of SARS-S pseudo-typed particle cell entry (AID 1479150). To be noted: outcome: dose series up to 57.1 µM unless noted.
Experiment [4] in a line: Cytotoxicity counterscreen for inhibitors of SARS-CoV-2 cell entry (AID 1645845). Note: nearly all actives have a fitted effect of over 50% in size. Conditions: outcome: dose series up to 57.1 µM unless noted. The method, boiled down:
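48 h compound treatment (after 1 h preincubation), HEK293-ACE2 cells, 37 C/5% CO2; ATP luminescence endpoint; normalized to cell wells and media blanks.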

A short description of experiment [5]: Primary qHTS to identify inhibitors of SARS-CoV-2 cell entry (AID 1645846). Note: nearly all actives have a fitted effect of over 45% in size. To be noted: SARS-CoV-2 pseudovirus cell entry assay, luminescence; activity change, negative = inhibition: at 57.1 µM (top of the series) unless noted. The method in brief: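 Entry measured by luciferase signal 48 h after adding SARS-CoV-2-S pseudotyped MLV particles to HEK293-ACE2 cells preincubated 1 h with compounds. Normalisation: bald particles and spike particles.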

With `OCc1ccccc1`, the Potency entry in experiment [1], in experiment [2], in experiment [3] and in experiment [4] was “inactive” in each case. Further, in experiment [5], the activity change, negative = inhibition was 3.04%.
Take `C[N@+]12CCCC[C@@H]1CCC(=C(c1cccs1)c1cccs1)C2`: the Potency entry in experiment [1], in experiment [2], in experiment [3] and in experiment [4] was “inactive” throughout. The activity change, negative = inhibition in experiment [5] was -20.7%.
Turning to `N[C@@H](C(=O)N[C@@H]1C(=O)N2C(C(=O)O)=C(Cl)CC[C@H]12)c1ccccc1`, the Potency result in experiment [1], in experiment [2], in experiment [3] and in experiment [4] was “inactive” throughout. In experiment [5], the activity change, negative = inhibition was -20.1%.
Regarding `CO/N=C(/C(=O)N[C@@H]1C(=O)N2C(C(=O)O)=C(CSC(=O)c3ccco3)CS[C@H]12)c1csc(N)n1`, the Potency result in experiment [1], in experiment [2], in experiment [3] and in experiment [4] was “inactive” each time. The activity change, negative = inhibition in experiment [5] is -26.3%.
Take `Cc1ccccc1-c1cc(N2CCN(C)CC2)ncc1N(C)C(=O)C(C)(C)c1cc(C(F)(F)F)cc(C(F)(F)F)c1`: the Potency entry in experiment [1], in experiment [2], in experiment [3] and in experiment [4] was “inactive” in each case. For the same compound, in experiment [5], the activity change, negative = inhibition is 3.24%.
As for `CCC[C@@H]1C[C@@H](C(=O)N[C@@H](C2O[C@H](SC)[C@H](O)[C@@H](O)[C@H]2O)[C@H](C)Cl)N(C)C1` (stereo not given in full), the Potency result in experiment [1], in experiment [2], in experiment [3], in experiment [4] and in experiment [5] was “inactive” in each case.
Turning to `O=C(OC[C@H]1O[C@@H](OC(=O)c2cc(O)c(O)c(O)c2)[C@H](O)[C@@H](OC(=O)c2cc(O)c(O)c(O)c2)[C@@H]1O)c1cc(O)c(O)c(O)c1`, the Potency entry in experiment [1], in experiment [2], in experiment [3] and in experiment [4] was “inactive” each time. Further, in experiment [5], the activity change, negative = inhibition was -1.77%.
Consider `CCN(CC)CCS(=O)(=O)[C@@H]1CCN2C(=O)c3coc(n3)CC(=O)C[C@H](O)/C=C(C)/C=C/CNC(=O)/C=C/[C@@H](C)[C@@H](C(C)C)OC(=O)[C@@H]12`, for which the Potency result in experiment [1], in experiment [2], in experiment [3] and in experiment [4] was “inactive” in each case. Further, in experiment [5], the activity change, negative = inhibition was -29%.
Take `O=C(O)c1cc(=O)c2c3nc4ccccc4oc-3cc(=O)c2[nH]1`: the Potency entry in experiment [1], in experiment [2], in experiment [3] and in experiment [4] was “inactive” throughout. Also, the activity change, negative = inhibition in experiment [5] is -16.2%.
Turning to `CO[C@@H]1C[C@H](O[C@H]2[C@H](C)[C@H](O[C@@H]3O[C@@H](C)C[C@@H](N(C)C)[C@H]3OC(C)=O)[C@H](C)C[C@]3(CO3)C(=O)[C@H](C)[C@H](OC(C)=O)[C@H](C)[C@H](C)OC(=O)[C@@H]2C)O[C@H](C)[C@H]1OC(C)=O`, the Potency entry in experiment [1], in experiment [2], in experiment [3] and in experiment [4] was “inactive” throughout. The activity change, negative = inhibition in experiment [5] was -34.5%.
Regarding `NC(=O)c1ccc[n+]([C@@H]2O[C@H](COP(=O)([O-])OP(=O)(O)OC[C@H]3O[C@@H](n4cnc5c(N)ncnc54)[C@H](O)[C@@H]3O)[C@@H](O)[C@H]2O)c1`, the Potency entry in experiment [1], in experiment [2], in experiment [3] and in experiment [4] was “inactive” in each case. Also, the activity change, negative = inhibition in experiment [5] is -19.8%.
Turning to `CCN(CC)CCOc1ccc2nc(N(C)C)sc2c1`, the Potency entry in experiment [1], in experiment [2], in experiment [3] and in experiment [4] was “inactive” each time. Further, the activity change, negative = inhibition in experiment [5] was -8.36% [at 114 µM].
Turning to `Cc1nccn1CCC(C(N)=O)(c1ccccc1)c1ccccc1`, the Potency result in experiment [1], in experiment [2], in experiment [3] and in experiment [4] was “inactive” throughout. The activity change, negative = inhibition in experiment [5] is -25.4%.
As to `CCC(c1ccccc1)c1noc(CCN(CC)CC)n1` (stereo not given), the Potency entry in experiment [1], in experiment [2], in experiment [3] and in experiment [4] was “inactive” throughout. Also, in experiment [5], the activity change, negative = inhibition was -15.7%.
For `CCCCCC(O)/C=C/[C@@H]1C(CCCCCCC(=O)O)C(=O)C[C@@H]1O` (stereo not given in full), the Potency result in experiment [1], in experiment [2], in experiment [3] and in experiment [4] was “inactive” in each case. The activity change, negative = inhibition in experiment [5] was -20.3%.
Turning to `CCC(C)(C)OC(=O)N[C@@H](Cc1c[nH]c2ccccc12)C(=O)N[C@@H](CCSC)C(=O)N[C@@H](CC(=O)O)C(=O)N[C@@H](Cc1ccccc1)C(N)=O`, the Potency result in experiment [1], in experiment [2], in experiment [3] and in experiment [4] was “inactive” in each case. Further, in experiment [5], the activity change, negative = inhibition is -23%.
For `CCC(=O)O[C@@H]1[C@@H](C)O[C@@H](O[C@H]2[C@H](N(C)C)[C@@H](O)[C@H](O[C@H]3[C@@H](CC=O)C[C@@H](C)[C@@H](OC(C)=O)/C=C/C=C/C[C@@H](C)OC(=O)C[C@@H](OC(=O)CC)[C@@H]3OC)O[C@@H]2C)C[C@]1(C)OC(C)=O`, the Potency entry in experiment [1], in experiment [2], in experiment [3] and in experiment [4] was “inactive” throughout. Further, in experiment [5], the activity change, negative = inhibition was -16.2%.
Regarding `CN(C)C(=O)NC1CCC(CCN2CCN(c3cccc(Cl)c3Cl)CC2)CC1` (stereo not given), the Potency result in experiment [1], in experiment [2], in experiment [3] and in experiment [4] was “inactive” throughout. In addition, the activity change, negative = inhibition in experiment [5] was -20.6% [at 27.1 µM].
In the case of `Cc1[nH]cnc1C[C@H]1CCc2c(C)c3ccccc3n2C1=O`, the Potency entry in experiment [1], in experiment [2], in experiment [3] and in experiment [4] was “inactive” throughout. In experiment [5], the activity change, negative = inhibition is -26.5%.
Regarding `Oc1cc(O)cc(O)c1`, the Potency result in experiment [1], in experiment [2], in experiment [3] and in experiment [4] was “inactive” each time. Further, the activity change, negative = inhibition in experiment [5] was -21.2%.
For `C[C@@H]1C[C@H]2[C@@H]3C[C@H](F)C4=CC(=O)C=C[C@]4(C)[C@@]3(Cl)[C@@H](O)C[C@]2(C)[C@H]1C(=O)COC(=O)C(C)(C)C`, the Potency result in experiment [1], in experiment [2], in experiment [3] and in experiment [4] was “inactive” each time. Moreover, in experiment [5], the activity change, negative = inhibition came to 1.93%.
`OCCCNc1ccccc1`: the Potency result in experiment [1], in experiment [2], in experiment [3] and in experiment [4] was “inactive” throughout. The activity change, negative = inhibition in experiment [5] was -22.3%.
As for `CC[C@H](C)C1NC(=O)[C@H](Cc2ccc(O)cc2)NC(=O)[C@@H](N)CSSC[C@@H](C(=O)N2CCC[C@H]2C(=O)N[C@@H](CC(C)C)C(=O)NCC(N)=O)NC(=O)[C@H](CC(N)=O)NC(=O)[C@H](CCC(N)=O)NC1=O` (stereo not given in full), the Potency entry in experiment [1], in experiment [2], in experiment [3] and in experiment [4] was “inactive” in each case. Besides, in experiment [5], the activity change, negative = inhibition was -27.2%.

These data come from PubChem BioAssay (NCATS).
